# This excerpt belongs to a sample that is enriched for the strongest signals.
# B1: Sp8391B-bot-388-20-388 (Bacteroides ovatus) (protein)
# chain: GCQNNDENEQHYDNKLFISASNFTKEILFKAGDTNVETGLSVAIAKPEEHDIKVTMSPAPELLSTYKLAYYDETAVLLSEEHYSMPETSTTIKSGSIVSPELPIEFINTGELDIKTTYVLPVTIKSVEGIGVLQSAKTYYYVFRGASLINVVCNISRNRAYPDFKNDSKFNNLTENTMEILFKANSFPNTLNTLMGIESNYLLRIGDATIPNNQLQVATSVNNCTSADLQLESGKWYHVAVAFNKGNVKVYINGVEKLSGSTGKSSVSLGAKHTNEEDGSRCFWVGYSYKDDRYFDGVVSEVRIWNRALTAEEIQATNHFYTIEPESEGLIAYWKFDEGSGTVAKDYSVSGYDLTIEKEPKWESVSLPQ
# Tests used:
# Assay in all cases: glycan array binding signal (z-score within array); higher = stronger binding
# Conditions in all cases: glycan notation: IUPAC condensed, linker removed
# [1] = target: Gal(b1-4)GlcNAc(b1-3)[GlcNAc(b1-6)]Gal(b1-4)GlcNAc
# In short: (§1)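 From the Consortium for Functional Glycomics database, 3228 arrays were curated, keeping only those whose protein sequence was available. Binding is given as a within-array Z-score averaged across arrays sharing a protein sequence and across linkers. Negative Z-scores can be read as non-binding.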
# [2] = target: Gal(b1-4)GlcNAc(b1-6)Gal(b1-4)GlcNAc
# In short: as §1
# Gal(b1-4)GlcNAc6P = target: Gal(b1-4)GlcNAc6P
# In short: as §1
# GalNAc4S6S(b1-4)GlcNAc = target: GalNAc4S6S(b1-4)GlcNAc
# In short: as §1
# [3] = target: Glc(a1-4)Glc(a1-4)Glc(a1-4)Glc
# In short: as §1
# [4] = target: GlcNAc(b1-2)Man(a1-3)[GlcNAc(b1-4)][GlcNAc(b1-2)Man(a1-6)]Man(b1-4)GlcNAc(b1-4)GlcNAc
# In short: as §1
# [5] = target: GlcNAc(b1-3)Gal(b1-4)GlcNAc(b1-3)Gal(b1-4)GlcNAc(b1-3)Gal(b1-4)GlcNAc(b1-2)Man(a1-3)[GlcNAc(b1-3)Gal(b1-4)GlcNAc(b1-3)Gal(b1-4)GlcNAc(b1-3)Gal(b1-4)GlcNAc(b1-2)Man(a1-6)]Man(b1-4)GlcNAc(b1-4)[Fuc(a1-6)]GlcNAc
# In short: as §1
# GlcNAc(b1-3)Man = target: GlcNAc(b1-3)Man
# In short: as §1
# [6] = target: GlcNAc(b1-4)GlcNAc(b1-4)GlcNAc
# In short: as §1
# [7] = target: Kdn(a2-3)Gal(b1-4)[Fuc(a1-3)]GlcNAc
# In short: as §1
# MurNAc(b1-4)GlcNAc = target: MurNAc(b1-4)GlcNAc
# In short: as §1
# [8] = target: Neu5Ac(a2-3)Gal(b1-3)GlcNAc
# In short: as §1
# [9] = target: Neu5Ac(a2-3)Gal(b1-3)GlcNAc(b1-2)Man(a1-3)[GlcNAc(b1-4)][Neu5Ac(a2-3)Gal(b1-3)GlcNAc(b1-2)Man(a1-6)]Man(b1-4)GlcNAc(b1-4)GlcNAc
# In short: as §1
# [10] = target: Neu5Ac(a2-3)Gal(b1-4)GlcNAc(b1-2)Man(a1-3)[Neu5Ac(a2-3)Gal(b1-4)GlcNAc(b1-2)Man(a1-6)]Man(b1-4)GlcNAc(b1-4)GlcNAc
# In short: as §1
# [11] = target: Neu5Ac(a2-3)Gal(b1-4)GlcNAc(b1-2)[Neu5Ac(a2-3)Gal(b1-4)GlcNAc(b1-6)]Man(a1-6)[Neu5Ac(a2-3)Gal(b1-4)GlcNAc(b1-2)Man(a1-3)]Man(b1-4)GlcNAc(b1-4)GlcNAc
# In short: as §1
# [12] = target: Neu5Ac(a2-3)Gal(b1-4)GlcNAc(b1-3)GalNAc
# In short: as §1
# [13] = target: Neu5Ac(a2-3)Gal6S(b1-4)GlcNAc
# In short: as §1
# [14] = target: Neu5Ac(a2-3)[GalNAc(b1-4)]Gal(b1-4)Glc
# In short: as §1
# [15] = target: Neu5Ac(a2-6)Gal(b1-3)GlcNAc(b1-3)[Gal(b1-4)GlcNAc(b1-6)]Gal(b1-4)Glc
# In short: as §1
# [16] = target: Neu5Ac(a2-6)Gal(b1-4)GlcNAc
# In short: as §1
# [17] = target: Neu5Ac(a2-6)Gal(b1-4)GlcNAc(b1-2)Man(a1-6)[Man(a1-3)]Man(b1-4)GlcNAc(b1-4)GlcNAc
# In short: as §1
# [18] = target: Neu5Ac(a2-6)Gal(b1-4)GlcNAc(b1-2)[Neu5Ac(a2-6)Gal(b1-4)GlcNAc(b1-4)]Man(a1-3)[GlcNAc(b1-4)][Neu5Ac(a2-6)Gal(b1-4)GlcNAc(b1-2)[Neu5Ac(a2-6)Gal(b1-4)GlcNAc(b1-6)]Man(a1-6)]Man(b1-4)GlcNAc(b1-4)GlcNAc
# In short: as §1
# [19] = target: Neu5Ac(a2-6)Gal(b1-4)GlcNAc(b1-6)[Gal(b1-3)]GalNAc
# In short: as §1
# [20] = target: Neu5Ac(a2-6)GalNAc(b1-4)GlcNAc6S
# In short: as §1
# [21] = target: Neu5Ac(a2-8)Neu5Ac(a2-3)[GalNAc(b1-4)]Gal(b1-4)Glc
# In short: as §1
# [22] = target: Neu5Ac(a2-8)Neu5Ac(a2-8)Neu5Ac(a2-3)Gal(b1-4)Glc
# In short: as §1
# [23] = target: Neu5Ac9Ac(a2-6)Gal(b1-4)GlcNAc
# In short: as §1
# [24] = target: Neu5Gc(a2-8)Neu5Gc(a2-3)Gal(b1-4)GlcNAc(b1-3)Gal(b1-4)GlcNAc
# In short: as §1
binder,measurement,setting,value
B1,glycan array binding signal (z-score),[1],0.193
same,glycan array binding signal (z-score),[2],0.486
same,glycan array binding signal (z-score),Gal(b1-4)GlcNAc6P,0.015
same,glycan array binding signal (z-score),GalNAc4S6S(b1-4)GlcNAc,-0.043
same,glycan array binding signal (z-score),[3],-0.549
same,glycan array binding signal (z-score),[4],-0.101
same,glycan array binding signal (z-score),[5],2.65
same,glycan array binding signal (z-score),GlcNAc(b1-3)Man,0.083
same,glycan array binding signal (z-score),[6],-0.077
same,glycan array binding signal (z-score),[7],1.91
same,glycan array binding signal (z-score),MurNAc(b1-4)GlcNAc,-0.265
same,glycan array binding signal (z-score),[8],-0.213
same,glycan array binding signal (z-score),[9],-0.652
same,glycan array binding signal (z-score),[10],-0.533
same,glycan array binding signal (z-score),[11],0.918
same,glycan array binding signal (z-score),[12],-0.435
same,glycan array binding signal (z-score),[13],-0.501
same,glycan array binding signal (z-score),[14],0.131
same,glycan array binding signal (z-score),[15],6.14
same,glycan array binding signal (z-score),[16],-0.355
same,glycan array binding signal (z-score),[17],0.075
same,glycan array binding signal (z-score),[18],2.53
same,glycan array binding signal (z-score),[19],-0.211
same,glycan array binding signal (z-score),[20],-0.019
same,glycan array binding signal (z-score),[21],0.19
same,glycan array binding signal (z-score),[22],0.117
same,glycan array binding signal (z-score),[23],-0.27
same,glycan array binding signal (z-score),[24],-1.02

# From the supplement of paper PMC8728848
